The whole screen tested about 53,000 sequences, of which about 3,700 (7%) were called active. This is one part of a sample in which actives are shown more often than they occur. Values without a mark were called inactive.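 The calls were made as follows: active = gene knockdowns whose robust z-score for IL-1 alpha signal is at least 2 or at most -2, so actives lie on both sides; inactive = the rest.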

The nature of the assay: Components of the Cytosolic LPS Sensing Pathway: Gene Identification via Genome-wide siRNA Screen.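 Also: robust z of the log signal after scaling to non-targeting control siRNA wells of the plate.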 Conditions: RAW264.7 macrophages, IL-1a HTRF, actives lie on both sides, screened at 100 nM (by protocol), cells primed 5 h with Pam3CSK4 first. In short, it runs like this: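 Knockdown: 100 nM siRNA, 48h, RAW264.7. Stimulation: Pam3CSK4 5 h, then LipidA via TransIT-TKO 24 h. Output: supernatant IL-1a HTRF, negative-control-normalized, log robust z-score; viability by CellTiter-Glo.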
Background: TR-FRET usually uses a lanthanide donor and a delayed reading to cut background.
In the case of GACCCGCUGCUGCUCAAAUTT against Cdc42ep5, the z-score was -0.178.
With GCACGGAGCCAAAUAAUCUTT against Rpl28, the z-score is 2.07 (active).
As for CGUACAAAGGUAGUAUACCTT against Pi4k2a, the figure is 1.1; as for GCCAAAUUAGCAGCUUGUGTT against Rln3, -0.0674.
As for GCGAUCAAAAAAGUUGCCUTT against Arhgap44, the figure is -0.387; as for GCAGAAAAACCUGUGAAAATT against Pcnp, 1.57; as for CCGAAGCAUGAAGAAUCUATT against Tubd1, 0.544.
As for GGUUCAGAUGGGAAAAAGGTT against Khdrbs2, the figure is -2.41 (active); as for GGUCGAUGCAAAGAUGCUGTT against Smoc1, 0.811; as for GCAAAGGACCUAAUUUAUUTT against Ehd4, 1.13.
In the case of GGCACAACAUCAUCUGUCUTT against Psmd9, the z-score is -2.05 (active).
Under GGGUAUCAGUGCCUUCCUGTT against Acads stands -1.05; under GCACCUGAGCUUUCGAAUATT against Fam3a, -0.373; under CCGUUUACGGCCACUAACUTT against Phkg2, 3.68 (active).
As for CCAUUGACUUACUUCUAAGTT against Gimap6, the figure is 0.58; as for CCUGUAAGGUCUCUAGCAUTT against Exosc1, 1.53; as for GGCCCUGUGUUUAUCAAAGTT against Cntn3, 0.814.
As for GUAUUUUACACUCUUGUGGTT against Olfr898, the figure is -2.31 (active).
On to GGCCAUAUGUCAAGAAGUUTT against Svs4, for which the z-score was -1.24.
As for CCAGUUGUGCAAUCAACAATT against Fam98c, the figure is -0.367; as for GGCUGAUUCAUUUGGGAACTT against Olfr9, 0.805.
As for GCCCAUUGAGUUUGAUUCATT against Itgav, the figure is 1.57; as for GGGAGAAAAGGGUCAAAAATT against Marco, 0.819; as for GGGACAAGUGACUGAAUUGTT against Dio3, 0.408.
For the sequence GGCAAGAUGCACAAGACUUTT against Cacna1s, the z-score was 2.6 (active).
As to GUCUUUCCCUAAAAACAGCTT against Vmn1r47, the z-score was -1.28.
As for GGAGAAUGACUAGGUAAUCTT against A130010J15Rik, the figure is 1.27.
GGAUUUAUUUAUGUCUUCCTT against Slc17a1: the z-score is 0.0643.
In the case of GGCAAUUCUGAAGAAACCATT against Ogn, the z-score is -2.23 (active).
As for GCAGAUGCUAACAUAUCCATT against Trim32, the figure is -0.902; as for GGUGAUGGAAAUAAACUACTT against Dhrs7b, 1.44; as for GGAAAAGGAAGAACUGAUUTT against Sptlc1, -0.477.
Under GGUCAAGAAAUGGGCAAGCTT against Arhgdib stands 1.14; under GUUGUGCAAUCAACAAGGUTT against Fam98c, 2.05 (active).
As for GGUCCAGAGGAUGAACAGATT against Crcp, the figure is 0.551; as for GCCAUGCAUCUGGAUUUACTT against Nat1, 1.19; as for GGCCAACUCACCUUUCUAGTT against D630023F18Rik, 1.84.
Consider CGUAAAUAUGCCCGUAGUUTT against Bpifa1, for which the z-score is 0.31.
With GGCCUACUUCCUACUCAAATT against Tbx10, the z-score was -1.85.
As for GGAUCUGAGUGCUCUACUGTT against Kctd20, the figure is 2.08 (active); as for GGAGUCAAAAAAAAUGCAATT against Ribc1, 1.17.
As for GGAAGAAGCUGAGGAAAGCTT against Spata1, the figure is 0.15.
Under GGUCUUGGAUGCAAACGAUTT against Pcdhga2 stands 0.518; under GGUUGAAACGAGUUUUGAATT against Zbtb5, 0.00556.
Consider GGCCAUCUAAUGACCUUCATT against Madd, for which the z-score is -2.7 (active).
As for GGAGUGUUGGAUGCUACCATT against Ache, the figure is -1.12.
Under GGUAAAAACUUUCCUUUAGTT against Prph2 stands 1.48.
As for GGGAUAGCAAGACUUUCACTT against C5ar1, the figure is 0.194; as for GCGGAAUUGGAAAAUGCCGTT against Hbs1l, 0.283; as for GGAGACACUCGUCCUUUAUTT against Cyp20a1, -1.27.
As for GGUAUCAUCUAUAGAGACUTT against Prkch, the z-score is -0.265.
Under GGUGAUUUCGGGUAACGAGTT against Ddr1 stands -2.17 (active); under GCUCGUUUGAUGCUGUCUCTT against Prkag1, -1.17; under GGAUGAAGCCUUCAUCAGGTT against Adcy6, 0.0162.
Under GGUACUGGAAAUCUGUAUGTT against Nlgn1 stands -0.332.
Under GGAAAUUGCUCAGGAGUUUTT against Anxa5 stands -1.26.
With GGCAACCUGCUGGUAAUCATT against Adrb3, the z-score was 3.53 (active).
Under CCUGCUAAUGUUUGUAAGUTT against Sowahc stands 1.37; under CCAAGCGAAAUCGAGGUGUTT against Omt2b, 0.931.
Under GCCCUGGCAUGCUAACAAATT against Prpf3 stands -0.749; under GGCCAUACGGACCAUGUAUTT against Slc25a19, -1.25.
As for CGCACCUUUCUUUGGAAUGTT against Rab1b, the figure is 1.72.
With “GCGGCUAGGAUUUCUGGGATT against Mindy3”, the z-score is 2.34 (active).
On to GCUGCUGUGACUUAGAUAATT against Cds2, for which the z-score was -0.668.
As for GGUUGUCUUCAACACCAAATT against Lgals7, the figure is -0.147; as for GGUGAAUAAAGACCGAGGUTT against Anks6, -1.58.
As for GGAAUUAUAGGACUUGUUCTT against Serinc1, the figure is 0.256; as for CCAACUUCAAAACUAUCGUTT against Trp53bp1, 2.19 (active); as for CCAGGAUUACAUCCGGACATT against Srbd1, -0.379.

These data come from PubChem BioAssay AID1508600 (Functional Genomics Laboratory (NCATS/FGL), 2020).
